We go through 13 compounds from PubChem BioAssay (NCI).

Compounds without any hit were thinned out: in the full panel of roughly 83,000, 20% have a hit.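 Interpretation: 100, growth as untreated; towards 0, rising growth inhibition; 0, no net growth; 0 to -100, cell death. Compounds scoring below 10 were considered active.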 Values without a mark were called inactive. Calls of active or inactive are those of the source.

Some test systems named below: SR leukemia; RPMI-8226 leukemia; OVCAR-8 ovarian; OVCAR-5 ovarian; OVCAR-4 ovarian; SK-OV-3 ovarian; IGROV1 ovarian; OVCAR-3 ovarian; HS 578T breast; NCI/ADR-RES ovarian.
Holding throughout (experiment): NCI-60 one-dose screen, 48 h (100 = growth as untreated, 0 = no growth, -100 = all killed)
What all share (conditions): 10 µM unless noted

Take `COc1ccc(C2CC(c3ccc(Nc4nc(Nc5ccc(F)cc5)nc(Nc5ccc(F)cc5)n4)cc3)=NN2C(C)=O)cc1` (stereo not given): the growth is 16.4% with SR leukemia; 7.18% (active) in the assay with RPMI-8226 leukemia; 90.3% in the assay with OVCAR-8 ovarian; 87.6% in the assay with OVCAR-5 ovarian; 98.1% in the assay with OVCAR-4 ovarian; 131% in the assay on SK-OV-3 ovarian. The growth in the assay with IGROV1 ovarian was 101%; with OVCAR-3 ovarian, 97.9%; in the assay on HS 578T breast it was 111%; in the assay on NCI/ADR-RES ovarian it was 80.5%.
As for `Nc1c(C(=O)O)cc(Cl)cc1[N+](=O)[O-]`, the growth with SR leukemia is 109%; in the assay on RPMI-8226 leukemia it was 104%; in the assay with OVCAR-8 ovarian it was 92.7%; in the assay on OVCAR-5 ovarian, 90.4%; in the assay with OVCAR-4 ovarian it was 99.5%; in the assay on SK-OV-3 ovarian, 101%. Also, the growth was 100% in the assay on IGROV1 ovarian, 105% with OVCAR-3 ovarian, 101% with HS 578T breast and 97.8% with NCI/ADR-RES ovarian.
Regarding `Cc1nc2sc(C(=O)Nc3cccc(Cl)c3)c(N)c2cc1C(O)c1ccccc1` (stereo not given), the growth in the assay with SR leukemia was 8.06% (active); in the assay on RPMI-8226 leukemia it was 11.3%; with OVCAR-8 ovarian it was 19%; in the assay with OVCAR-5 ovarian, 41.4%; with OVCAR-4 ovarian, 71.6%; in the assay with SK-OV-3 ovarian, 40.6%. Besides, the growth in the assay on IGROV1 ovarian was 28.7%; in the assay on OVCAR-3 ovarian, 6.3% (active); with HS 578T breast, 19%; with NCI/ADR-RES ovarian, 5.21% (active).
As to `CC(=O)Nc1c(Cl)cc(Cl)c2c1Cc1cc([N+](=O)[O-])ccc1-2`, the growth with SR leukemia was 47.9%; in the assay on RPMI-8226 leukemia it was 87.1%; in the assay on OVCAR-8 ovarian, 74.8%; in the assay with OVCAR-5 ovarian, 108%; with OVCAR-4 ovarian, 9.59% (active); in the assay with SK-OV-3 ovarian, 87.3%. Besides, the growth in the assay with IGROV1 ovarian was 91.2%; in the assay with OVCAR-3 ovarian, 80.5%; in the assay with HS 578T breast, 65.4%; with NCI/ADR-RES ovarian, 83.5%.
For the compound `O=C1NC(=Nc2ccc(O)cc2)S/C1=C\c1cccs1`, the growth in the assay on SR leukemia was 11.6%; in the assay with RPMI-8226 leukemia it was 2.94% (active); in the assay on OVCAR-8 ovarian it was 48.5%; in the assay with OVCAR-5 ovarian, 84.5%; with OVCAR-4 ovarian, 48.8%; in the assay with SK-OV-3 ovarian it was 62.6%. For the same compound, the growth with IGROV1 ovarian was 38.5%; in the assay on OVCAR-3 ovarian it was 8.01% (active); in the assay on HS 578T breast, 32.6%; in the assay on NCI/ADR-RES ovarian it was 32.1%.
Turning to `COc1ccc(/C=C/C(=O)c2cc3c(N)c(C(=O)Nc4ccc(OC)cc4)sc3nc2C)cc1`, the growth with SR leukemia was 11.8%; in the assay on RPMI-8226 leukemia it was 37.7%; in the assay on OVCAR-8 ovarian, 7.03% (active); with OVCAR-5 ovarian, 42.9%; in the assay with OVCAR-4 ovarian, 53.5%; with SK-OV-3 ovarian it was 16.1%. The growth was 33% in the assay with IGROV1 ovarian, 2.94% (active) in the assay on OVCAR-3 ovarian, 8.09% (active) in the assay with HS 578T breast and 6.34% (active) with NCI/ADR-RES ovarian.
Turning to `O=C(CN1C(=O)NC2NC(=O)NC21)N/N=C/c1ccc(Cl)cc1Cl` (stereo not given), the growth in the assay on SR leukemia is 109%; in the assay on RPMI-8226 leukemia it was 104%; with OVCAR-8 ovarian, 109%; with OVCAR-5 ovarian, 105%; with OVCAR-4 ovarian, 103%; in the assay on SK-OV-3 ovarian, 102%. The growth in the assay on IGROV1 ovarian is 103%; in the assay on OVCAR-3 ovarian it was 104%; in the assay with HS 578T breast, 103%; in the assay with NCI/ADR-RES ovarian, 104%.
As for `O=C1/C=C/[C@@H](O)[C@@H]2C[C@@H](O)C[C@H]2/C=C/CCC[C@H](CCOCc2ccccc2)O1`, the growth was -7.43% (active) in the assay on SR leukemia; 11.5% in the assay on RPMI-8226 leukemia; 9.04% (active) with OVCAR-8 ovarian; 8.12% (active) in the assay on OVCAR-5 ovarian; 25.8% with OVCAR-4 ovarian; 31.3% with SK-OV-3 ovarian. The growth in the assay with IGROV1 ovarian was 15.1%; with OVCAR-3 ovarian, -45.8% (active); in the assay with HS 578T breast it was 23.8%; in the assay with NCI/ADR-RES ovarian, 6.93% (active).
As for `CCOC(=O)C1=C(c2ccccc2)N=c2s/c(=C/c3ccc(Br)cc3)c(=O)n2C1c1ccc(O)cc1` (stereo not given), the growth in the assay with SR leukemia was 54.8%; in the assay on RPMI-8226 leukemia it was 74.1%; in the assay with OVCAR-8 ovarian, 89.2%; with OVCAR-5 ovarian, 105%; in the assay on OVCAR-4 ovarian, 75.1%; in the assay with SK-OV-3 ovarian, 104%. The growth with IGROV1 ovarian was 93.1%; in the assay with OVCAR-3 ovarian, 86.1%; in the assay on HS 578T breast, 84.4%; in the assay on NCI/ADR-RES ovarian, 99.5%.
Regarding `C/C(=N\O)C(=O)NCCCCCC(=O)Nc1ccccc1`, the growth is 104% in the assay on SR leukemia; 106% in the assay with RPMI-8226 leukemia; 96.2% in the assay on OVCAR-8 ovarian; 106% in the assay with OVCAR-5 ovarian; 103% in the assay on OVCAR-4 ovarian; 102% with SK-OV-3 ovarian. For the same compound, the growth in the assay on IGROV1 ovarian was 111%; in the assay on OVCAR-3 ovarian, 109%; in the assay with HS 578T breast, 114%; in the assay with NCI/ADR-RES ovarian, 103%.
On to `CCCCCCCCCCCCCCCCCCOc1ccccc1CC(=O)OCC[N+]1(C)CCOCC1`, for which the growth is 50.7% in the assay on SR leukemia; 59.7% with RPMI-8226 leukemia; 41% in the assay with OVCAR-8 ovarian; 63.1% with OVCAR-5 ovarian; 60.5% with OVCAR-4 ovarian; 100% with SK-OV-3 ovarian. Moreover, the growth in the assay on IGROV1 ovarian is -9.88% (active); with OVCAR-3 ovarian it was 65.4%; with HS 578T breast, 55.1%; in the assay with NCI/ADR-RES ovarian, 104%.
On to `CCn1cc(CNc2ccc(C(=O)Nc3cc4cc(OC)c(OC)cc4c(C)n3)cc2)c(C)n1`, for which the growth in the assay with SR leukemia was 32.8%; in the assay on RPMI-8226 leukemia, -0.529% (active); in the assay with OVCAR-8 ovarian, 1.1% (active); in the assay with OVCAR-5 ovarian it was 72.9%; in the assay on OVCAR-4 ovarian it was 25%; in the assay with SK-OV-3 ovarian, 86.8%. Besides, the growth in the assay with IGROV1 ovarian is 56.1%; in the assay with OVCAR-3 ovarian, 33.7%; in the assay with HS 578T breast, 82.7%; in the assay on NCI/ADR-RES ovarian, 13.4%.
For `CCCCCCCCCCCCCCCCOC(=O)c1c(C)[nH]c(/C=C2\N=C(c3ccc[nH]3)C=C2OC)c1C`, the growth in the assay with SR leukemia is 68.2%; with RPMI-8226 leukemia, -2.3% (active); in the assay on OVCAR-8 ovarian, 15.3%; in the assay on OVCAR-5 ovarian it was 78.4%; with OVCAR-4 ovarian, 72.2%; in the assay on SK-OV-3 ovarian, 70.4%. In addition, the growth in the assay with IGROV1 ovarian is 35.6%; in the assay on OVCAR-3 ovarian it was 47.6%; with HS 578T breast it was 65.9%; with NCI/ADR-RES ovarian, 26.6%.
